High-throughput results from PubChem BioAssay.
SARS PLpro yeast: inhibitors of SARS-CoV papain-like protease in yeast | S. cerevisiae expressing SARS-CoV PLpro, growth rescue | Potency, µM (doses to about 32.9 µM), for the others: at the highest dose activity, positive = growth rescue, most hits filed as activators | hit rate 0.19% among 330,000 | AID 485353; calls by dose curve; note: potency is the fitted concentration of half-maximal effect; 0% is about no effect; nearly all actives have a fitted effect of over 55% in size
AmpC no deterg: blocks E. coli AmpC beta-lactamase in detergent-free assay. Potency, µM (top dose mostly 57.1 µM), without a hit: at the highest dose activity change, negative = inhibition, usual class: inhibitors. P00811. AmpC nitrocefin hydrolysis, absorbance 480 nm, 0.0001% Triton. hit rate 0.52% among 330,000;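 note: potency is the fitted concentration of half-maximal effect; plate controls were no compound for no effect and no enzyme for full effect; nearly all actives have a fitted effect of over 20% in size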
Target sequence (P00811 whole entry, looked up): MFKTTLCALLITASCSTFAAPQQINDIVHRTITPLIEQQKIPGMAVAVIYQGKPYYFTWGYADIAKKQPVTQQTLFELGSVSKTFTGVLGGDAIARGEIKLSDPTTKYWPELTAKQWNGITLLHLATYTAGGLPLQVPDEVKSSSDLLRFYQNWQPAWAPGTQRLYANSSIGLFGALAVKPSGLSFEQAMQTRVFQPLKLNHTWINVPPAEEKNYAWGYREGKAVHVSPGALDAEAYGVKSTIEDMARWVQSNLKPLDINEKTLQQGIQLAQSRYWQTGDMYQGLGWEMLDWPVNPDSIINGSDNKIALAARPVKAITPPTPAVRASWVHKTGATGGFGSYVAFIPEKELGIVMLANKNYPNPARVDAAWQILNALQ
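20 mM phosphate pH 7.0 + 0.01% (detergent screen) or 0.0001% Triton X-100; 5.3 nM AmpC reagent; cpd preinc 15 min RT; nitrocefin (800 uM stock) to start; A480 q20 s × 4 min; Activity was normalised to no-enzyme and no-compound control wells.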
AMA1-RON2 inh: inhibitors of Plasmodium falciparum AMA1-RON2 interaction; hit rate 0.2% among 360,000; AlphaScreen AMA1-biotinylated RON2 peptide binding; Potency, µM (doses to about 58.2 µM), inactives show top-dose activity change, negative = inhibition, usual class: inhibitors;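 note: potency is the fitted concentration of half-maximal effect; 0% = vehicle wells and -100% = peptide control; nearly all actives have a fitted effect of over 45% in size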
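AMA1 (3D7) with his tag at 25 nM final met compounds first, then biotinylated RON2 peptide at 25 nM; detection used donor plus acceptor beads, 10 µg/mL apiece, read by AlphaScreen after 30 min at room temperature.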
Cycloheximide cs: affects cycloheximide protein synthesis inhibition readout, counter-screen. cell reporter, cycloheximide protein synthesis inhibition counterscreen. max response, %. hit rate 12% among 300,000. AID 2314; in the data active = max response mostly above about 13%, no sharp cut-off; inactive = mostly below about 14%; note: read at 38.3 µM for the half of the compounds with a filed dose; 0% is about no effect
Shiga inhibitor: blocks Shiga toxin action in Vero cells | AID 2315 | Vero cells, Shiga toxin protein synthesis inhibition reporter | hit rate 9.2% among 290,000 | inhibition, % at 38.7 µM; in the data active = inhibition mostly above about 28%, no sharp cut-off; inactive = mostly below about 43%; note: 0% is about no effect
AmpC inh detg: inhibitors of E. coli AmpC beta-lactamase with detergent; P00811; AmpC hydrolysis of nitrocefin, absorbance 480 nm, 0.01% Triton; Potency, µM (highest dose often 114 µM), without a hit: at the highest dose activity change, negative = inhibition, actives largely listed as inhibitors; hit rate 0.041% among 370,000;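 note: potency is the fitted concentration of half-maximal effect; 0% = no-compound wells and -100% = no-enzyme wells; nearly all actives have a fitted effect of over 25% in size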
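AmpC (5.3 nM in the dispensed reagent) in 20 mM phosphate pH 7.0 with 0.01% (detergent screen) or 0.0001% Triton X-100 was preincubated with compounds for 15 min at room temperature. Nitrocefin was then added from an 800 uM solution, and hydrolysis was followed at 480 nm.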
* marks the source's active call; other numbers are inactive results; [ ] = another dose, or the depositor's remark. The entries come from a sample that favours hits as a whole. Unless noted, calls come from the whole dose curve; as a rule, active = well fitted curve in the direction sought with a large enough effect; inconclusive = small, poorly fitted or top-dose-only effect, or another doubt; inactive = no such curve, though single readings can be large; an effect the other way counts as inactive or inconclusive.

What do the screens show for `CCn1nc(C)c(CN2CCC(C(=O)Nc3cccc(-c4cccc(F)c4)c3)CC2)c1C`?
SARS PLpro yeast: 6%; AmpC no deterg: 109%; AMA1-RON2 inh: 9%; Cycloheximide cs: -5; Shiga inhibitor: -4; AmpC inh detg: -2%

How did O=C(Nc1cccc(NC(=O)C2CCCO2)c1)C1CCCO1 (centres undefined) do in these assays?
SARS PLpro yeast: 12%; AmpC no deterg: -13%; AMA1-RON2 inh: 17%; Cycloheximide cs: -4; Shiga inhibitor: -4; AmpC inh detg: 2%

How did O=C(N/N=C/c1cn(-c2ccccc2)nc1-c1cccnc1)c1cccnc1 do in these assays?
SARS PLpro yeast: 3%; AmpC no deterg: 75%; AMA1-RON2 inh: 58%; Cycloheximide cs: 5; Shiga inhibitor: 2; AmpC inh detg: 0%

How did NNC(=S)Nc1cc(S(=O)(=O)N2CCOCC2)ccc1N1CCOCC1 do in these assays?
SARS PLpro yeast: 1%; AmpC no deterg: 35%; AMA1-RON2 inh: 76%; Cycloheximide cs: 3; Shiga inhibitor: -2; AmpC inh detg: -5%

What do the screens show for `O=C(/C=C/Nc1ccc(S(=O)(=O)Nc2ncccn2)cc1)c1cccs1`?
SARS PLpro yeast: 0%; AmpC no deterg: -26%; AMA1-RON2 inh: 4%; Cycloheximide cs: 25*; Shiga inhibitor: 55*; AmpC inh detg: 1%

What do the screens show for `O=C(N/N=C/c1c[nH]c2ccccc12)c1cccc([N+](=O)[O-])c1`?
SARS PLpro yeast: -10%; AmpC no deterg: -22%; AMA1-RON2 inh: 37%; Cycloheximide cs: 26*; Shiga inhibitor: 17; AmpC inh detg: inconclusive

Results for COC(=O)C1=C(N)Oc2cc(C)n(CC3CCCO3)c(=O)c2C1c1ccc(Cl)c(Cl)c1 (centres undefined) ?
SARS PLpro yeast: 5%; AmpC no deterg: 67%; AMA1-RON2 inh: -14%; Cycloheximide cs: -6; Shiga inhibitor: -9; AmpC inh detg: -2%

How did CCOc1cc(CNCCO)ccc1OCC(=O)NC(C)(C)C do in these assays?
SARS PLpro yeast: 0%; AmpC no deterg: -17%; AMA1-RON2 inh: -2%; Cycloheximide cs: 6; Shiga inhibitor: -22; AmpC inh detg: 2%

Results for O=C(Cc1ccc(Cl)c(Cl)c1)NNC(=S)NCC1CCCO1 (centres undefined) ?
SARS PLpro yeast: -7%; AmpC no deterg: -47%; AMA1-RON2 inh: 152%; Cycloheximide cs: -2; Shiga inhibitor: -3; AmpC inh detg: -12%

What do the screens show for `CCc1ccc(NC(=O)c2cnc3scc(C)n3c2=O)cc1`?
SARS PLpro yeast: -3%; AmpC no deterg: 35µM*; AMA1-RON2 inh: 12%; Cycloheximide cs: 34*; Shiga inhibitor: 11*; AmpC inh detg: inconclusive

What do the screens show for `CC(=NOC(=O)C1CCCCC1)c1nccs1`?
AMA1-RON2 inh: 13%

How did CCOC(=O)c1ccc(NC(=O)COC)cc1 do in these assays?
SARS PLpro yeast: -6%; AmpC no deterg: -13%; AMA1-RON2 inh: 16%; Cycloheximide cs: 11*; Shiga inhibitor: 35*; AmpC inh detg: -13%

What do the screens show for `CC(=O)c1ccc2c(c1)OCCOCCOc1ccccc1OCCOCCO2`?
SARS PLpro yeast: 0%; AmpC no deterg: -23%; AMA1-RON2 inh: -21%; Cycloheximide cs: -2; Shiga inhibitor: -3; AmpC inh detg: -11%

How did O=C(CCN1CCN(Cc2ccccc2)CC1)Nc1ccc(OCc2ccccc2)cc1 do in these assays?
SARS PLpro yeast: -13%; AmpC no deterg: 126%; AMA1-RON2 inh: -15%; Cycloheximide cs: -3; Shiga inhibitor: -7; AmpC inh detg: 6%

Results for CCC1CCCCN1C(=O)CCc1nnc(Cc2c[nH]c3ccccc23)o1 (centres undefined) ?
SARS PLpro yeast: -1%; AmpC no deterg: 38%; AMA1-RON2 inh: 1%; Cycloheximide cs: 9; Shiga inhibitor: 31*; AmpC inh detg: 8%

What do the screens show for `Cc1ccc(NC(=S)c2nc3ccccc3[nH]2)c(C)c1`?
SARS PLpro yeast: -50%; AmpC no deterg: -36%; AMA1-RON2 inh: 35%[11.6 µM]; Cycloheximide cs: 51*; Shiga inhibitor: 97*; AmpC inh detg: -6%

Results for c1ccc(-n2cnnc2SCc2cn3ccccc3n2)cc1 ?
SARS PLpro yeast: inconclusive; AmpC no deterg: -52%; AMA1-RON2 inh: -8%; Cycloheximide cs: -1; Shiga inhibitor: 25; AmpC inh detg: -14%

Results for Cc1cc(C)n(-c2nc(NCC(C)O)c3c4c(sc3n2)COC(C)(C)C4)n1 (centres undefined) ?
SARS PLpro yeast: 0%; AmpC no deterg: -2%; AMA1-RON2 inh: 40%; Cycloheximide cs: -3; Shiga inhibitor: -5; AmpC inh detg: 8%

What do the screens show for `Cc1cc(C(=O)CSc2nc3ccccc3o2)c(C)n1C1CC1`?
SARS PLpro yeast: -21%; AmpC no deterg: -33%; AMA1-RON2 inh: -7%; Cycloheximide cs: 53*; Shiga inhibitor: 27*; AmpC inh detg: 1%

What do the screens show for `COc1ccc(-c2nc(CS(=O)CC(=O)NC3CCC(C)CC3)c(C)o2)cc1OC` (centres undefined)?
SARS PLpro yeast: -12%; AmpC no deterg: 131%; AMA1-RON2 inh: -10%; Cycloheximide cs: 33*; Shiga inhibitor: 60*; AmpC inh detg: 3%

How did Nc1cnc(CNc2ccccc2Cl)cn1 do in these assays?
SARS PLpro yeast: -2%; AmpC no deterg: -5%; AMA1-RON2 inh: 8%; Cycloheximide cs: 14; Shiga inhibitor: 32*; AmpC inh detg: -7%

Results for O=C(CCC(=O)N1CCN(c2ccccc2F)CC1)c1ccc(F)cc1 ?
SARS PLpro yeast: -1%; AmpC no deterg: 3%; AMA1-RON2 inh: -2%; Cycloheximide cs: 15*; Shiga inhibitor: 22; AmpC inh detg: -5%

How did OC1CCN(c2c3c(nc4cc(-c5ccc(Cl)cc5)nn24)CCC3)CC1 do in these assays?
SARS PLpro yeast: -39%; AmpC no deterg: -17%; AMA1-RON2 inh: 9%; Cycloheximide cs: 1; Shiga inhibitor: 13; AmpC inh detg: 1%

Results for c1ccc(C2=NC(c3ccccc3)CC2)cc1 (centres undefined) ?
AMA1-RON2 inh: 7%

Results for CCNC(=S)NNC(=O)c1cc(-c2cccnc2)nc2ccccc12 ?
SARS PLpro yeast: 10%; AmpC no deterg: -41%; AMA1-RON2 inh: 76%; Cycloheximide cs: 12; Shiga inhibitor: 4; AmpC inh detg: 1%

How did CCC(=O)c1ccc2ncccc2c1 do in these assays?
SARS PLpro yeast: 8%; AmpC no deterg: -17%; AMA1-RON2 inh: 3%; Cycloheximide cs: 21*; Shiga inhibitor: 44*; AmpC inh detg: -3%

What do the screens show for `Cc1cc(C(=O)NC2CCCc3c2cnn3-c2cccc(C)c2C)no1` (centres undefined)?
SARS PLpro yeast: -7%; AmpC no deterg: 23%; AMA1-RON2 inh: -2%; Cycloheximide cs: 27*; Shiga inhibitor: 46*; AmpC inh detg: inconclusive

Results for CC(C)(C)c1ccc(S(=O)(=O)NCC(=O)Nc2ccc(-c3nc4ccccc4s3)cc2)cc1 ?
SARS PLpro yeast: 1%; AmpC no deterg: -31%; AMA1-RON2 inh: -7%; Cycloheximide cs: 38*; Shiga inhibitor: 123*; AmpC inh detg: -4%

How did O=C(COC(=O)c1cccc(O)c1)Nc1nnc(-c2ccccc2)o1 do in these assays?
SARS PLpro yeast: 0%; AmpC no deterg: -25%; AMA1-RON2 inh: 26%; AmpC inh detg: -19%

Results for CCc1ccc(/C=C2\SC(=S)N(CCC(=O)NCCCN3CCOCC3)C2=O)cc1 ?
SARS PLpro yeast: -3%; AmpC no deterg: 179%; AMA1-RON2 inh: -12%; Cycloheximide cs: 45*; Shiga inhibitor: 46*; AmpC inh detg: 3%
